Screening results (PubChem BioAssay)
Pf Dd2 inh: qHTS Primary assay for Inhibitors of Plasmodium falciparum Dd2 growth in vitro; 120,000 tested, 4.3% active; AID 1347417, 2020; Potency, µM (titrated, usually from 28.9 µM), for inactives: top-dose activity, negative = inhibition, hits mostly inhibitors; P. falciparum Dd2 growth, SYBR Green, 72 h; active means well fitted inhibition curve with a large enough effect;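 further: plate controls were DMSO vehicle for no effect and reference drug for full effect; nearly all actives have a fitted effect of over 65% in size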
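Readout: SYBR Green fluorescence, 485 nm excitation, 535 nm emission, after ~16 h lysis at 37C. Before that, Dd2-infected red cells (2.5% hematocrit) grew 72 h with compound, 29 uM top final concentration.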
The depositor's hits bear a star; i = inactive; [ ] = dose if it differs, or a comment. The full list was thinned out, with hits kept by preference. Potency means the concentration at half of the fitted maximal effect.

SMILES	Pf Dd2 inh
O=C(Nc1ccc([C@H]2OCC(=O)N(Cc3ccc(F)cc3)[C@@H]2CO)cc1)C1CCOCC1	-15.9%
Cc1ccccc1Nc1c(-c2cccnc2)nc2cccc(C)n12	-24.2%
CN1c2cc(C(=O)Nc3cc(F)cc(F)c3)ccc2C(=O)N2CCCCCC21 (stereo not given)	4.47µM*
O=C(c1ccc2c(c1)OCO2)N1CC(c2noc(C3CCCN3CC3CC3)n2)C1 (stereo not given)	5.01µM*
COC[C@@H]1CN(C(=O)Cc2cccc(F)c2)C[C@H]1c1ccncc1	12.0%
COc1ccc(Cn2c(C(=O)O)c(CNCc3ccccc3F)c3ccc(OC)cc32)cc1	8.91µM*
Cc1ccc(NC(=O)N(Cc2cn(C)c3ccccc23)C2CCCCC2)cc1C	3.55µM*
Cc1nc(CN2CCN(C(=O)[C@H]3CC[C@@H](N)C3)CC2)cs1	22.3%
Cc1ccc(-n2ncc(C(=O)NCCCN3CCc4ccccc4C3)c2C2CCN(C(=O)OC(C)(C)C)CC2)c(C)c1	7.08µM*
CCN1CCC(N(Cc2ccc3c(c2)OCO3)C(=O)Nc2cccc(C)c2C)CC1	18.4%
O=C(Nc1ccc(Cl)cc1)c1ccc2c(c1)N(Cc1ccccc1)CCS2	4.47µM*
CN(Cc1ccccc1)C(=O)C1CCN(c2ncncn2)CC1	-19.1%
COCCNC(=O)c1cnn(-c2ccc(C)cc2C)c1C1CCN(C(=O)OC(C)(C)C)CC1	-12.6%
O=C(NC1CCCCC1)N1CCCCCC1c1nc(-c2ccncc2)no1 (stereo not given)	-47.0%
Cc1cnc(CC2CCN(S(=O)(=O)c3ccc4c(c3)CCC4)CC2)n1CC1CC1	i
O=C(CN1C(=O)NC2(CCOCC2)C1=O)Nc1ccc2c(c1)OCCO2	22.4%
CN1CCC2(CCC1=O)CN(Cc1nc(C(N)=O)no1)CCN2C (stereo not given)	-13.0%
NCCn1cc(C(=O)N2CCC(Oc3ccncc3)CC2)nn1	7.4%
CCc1nc2c(c(-c3ccc(Cl)cc3)n1)CCN(Cc1cc(C)on1)CC2	i
COc1cccc(-c2ccc(CN3C4CCC3CN(C(=O)Nc3ccccc3F)C4)cc2)c1	i
CS(=O)(=O)N1CCOC(Cn2ccnc2-c2ccc(CO)o2)C1 (stereo not given)	-2.6%
Cc1noc(C2CCCCCN2C(=O)c2ccccc2)n1 (stereo not given)	7.2%
CCc1ccc(-n2nc(C)c3c(C(=O)N4CCN(c5cccc(Cl)c5)CC4)cc(C)nc32)cc1	11.2µM*
Cc1ncc(CN2CCN(C(=O)c3cccn3C3CC3)CC(O)C2)[nH]1 (stereo not given)	-7.9%
O=C1CC2(CCN(CC3CCCCC3)CC2)Oc2ccccc21	-8.2%[44.1 µM]
SMILES	Pf Dd2 inh
Cc1oc(-c2ccc(Cl)cc2)nc1CN1CCC(C(=O)NCCCN2CCN(c3cccc(Cl)c3)CC2)CC1	-23.6%
Cc1ccc(C)c(Nc2nn3c(=O)c4ccc(C(=O)NC5CCCCC5)cc4nc3s2)c1	-24.7%
CCc1nnc([C@@H]2CC(F)(F)CN2C(=O)COc2ccccc2)o1	20.6%
CCN1c2cc(C(=O)NCc3ccc(F)cc3Cl)ccc2C(=O)N2CCCCC21 (stereo not given)	i
COc1ccc(-n2nc(C3CCCN([S+](=O)([O-])c4cccc(C(F)(F)F)c4)C3)[nH]c2=O)cc1 (stereo not given)	-29.4%
CCOC(=O)c1ccc(NC(=O)CN2C(=O)C(C)(C)c3ccccc32)cc1	15.3%
CNC(=O)N1CCC(C2CCN(S(=O)(=O)c3cnc[nH]3)C2)CC1 (stereo not given)	-22.4%
O=C(CC[C@@H]1CNC(=O)[C@@H]2C[C@H](NC(=O)c3ccccc3)CN12)NCc1ccc(F)cc1	-12.5%
O=c1ccc(-c2cc(-c3cccc(C(F)(F)F)c3)cn3cncc23)c[nH]1	i
Cc1cc(C(=O)N2CCC3(CCNCC3)CC2)c2cccc(C)c2n1	-5.8%
O=C(CC1CCCC1)N1CCC(N2CC(OCC3CC3)C23CCOCC3)CC1 (stereo not given)	i
O=C(NCc1cnccn1)c1ccc(-c2ncc3cnc(C4=CCOCC4)cn23)cc1	i
CN1CCC(C(=O)N2CCC3(CC2)CC(N[S+](C)(=O)[O-])c2ccccc23)CC1 (stereo not given)	-11.5%
CC1CCN(CC2CCCCCN2)CC1 (stereo not given)	13.8%
O=C(c1ccncc1)N1CCCC(CCc2ccc(F)cc2)C1 (stereo not given)	-8.8%
C[C@H]1[C@@H]2[C@@H](O)C([C@H](C)C(=O)NCc3ccccc3)CC[C@@]2(C)CC[C@@H]1NC(=O)c1ccc(C#N)cc1 (stereo not given in full)	i
Cc1ccc(-c2cc3c(=O)n(CCNC(=O)Cc4ccccc4Cl)ccn3n2)c(C)c1	-7.0%
CCn1ccc(C(=O)N2CCC(F)(c3nc(-c4ccncc4)no3)CC2)n1	-8.4%
CC(=O)N1CCN(C(=O)C[C@@H]2c3nc(NC(=O)C4CCC4)sc3C[C@@H]3[C@](C)(CO)[C@H](O)CC[C@]32C)CC1	-21.9%
CCOc1ccc(C(=O)Nc2cccc(-c3nnc4n3CCCC4)c2)cc1	1.58µM*
